# Compound activity from PubChem BioAssay.
# Hits are enriched below; roughly 8.1% of the tested compounds scored in any of these assays.
# KB-3-1 tox: qHTS assay for MDR1-selective chemotherapeutics: Primary screen using the parental adenocarcinoma cell KB-3-1. KB-3-1 viability, CellTiter-Glo ATP luminescence, 72 h. Potency, µM (top dose mostly 46.1 µM), actives largely listed as cytotoxic. actives 1.4% (n = 400,000); further: on the % scale 0 is the no-effect control and ±100 the full control effect; nearly all actives have a fitted effect of over 60% in size
#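 Multi-concentration cytotoxicity screen in KB-3-1 cells grown in DMEM lacking phenol red with 10% FBS. After 72 h at 37 °C with compound, ATP-dependent luminescence was recorded.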
# MCF10A rereplic: A quantitative high throughput screen for small molecules that induce DNA re-replication in MCF 10a normal breast cells. MCF 10A DNA re-replication, Hoechst nuclear intensity, 48 h. Potency, µM (doses to about 46.1 µM), for the others: at the top dose activity, positive = re-replication, usual class: activators. actives 2.9% (n = 350,000); further: % of control where 0% means no effect; nearly all actives have a fitted effect of over 50% in size
# KB-V1 MDR tox: qHTS assay for MDR1-selective chemotherapeutics: Primary screen using the drug-selected MDR subline cells KB-V1 | KB-V1 MDR cells viability, CellTiter-Glo, 72 h | Potency, µM (highest dose often 46.1 µM), most hits filed as cytotoxic | actives 3.4% (n = 400,000) | AID 1347076, 2019; further: on the % scale 0 is the no-effect control and ±100 the full control effect; nearly all actives have a fitted effect of over 60% in size
#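 KB-V1 cells (P-gp-expressing MDR subline of KB-3-1) in phenol-red-free DMEM with 10% FBS were exposed to library compounds over a concentration series for 72 h at 37 degrees C. Viability read by CellTiter-Glo luminescence; concentration-effect curves fitted after normalization.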
# ELG1 DNA repair: qHTS screen for small molecules that inhibit ELG1-dependent DNA repair in human embryonic kidney (HEK293T) cells expressing luciferase-tagged ELG1. Potency, µM (titrated, usually from 46.1 µM), without a hit: at the highest dose activity change, negative = inhibition, hits mostly inhibitors. HEK293T ELG1-luciferase reporter, luminescence, 16 h; DNA damage induced by 5-fluorouridine. actives 2.3% (n = 330,000). AID 504467, 2011; further: on the % scale 0 is the no-effect control and ±100 the full control effect; nearly all actives have a fitted effect of over 55% in size
#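 Overnight (16 hr) co-exposure of 2,000 cells/well to 5-fluorouridine and compound at 37 °C preceded detection. Luciferase was quantified via ONE-Glo luminescence; loss of signal denotes inhibition.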
# SW480 rerep: A quantitative high throughput screen for small molecules that induce DNA re-replication in SW480 colon adenocarcinoma cells; SW480 DNA re-replication, Hoechst DNA content imaging, 48 h; Potency, µM (highest dose often 46.1 µM), inactives show at the highest dose re-replication activation, actives largely listed as activators; actives 1.8% (n = 340,000); AID 624297, 2012; further: % of control where 0% means no effect; nearly all actives have a fitted effect of over 55% in size
#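 Image-based DNA-content assay: after two days of treatment, nuclei were labelled with the DNA dye Hoechst and imaged, and hits were compounds raising the count of nuclei showing high fluorescence intensity.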
# An asterisk follows results filed as active; i = inactive; u = inconclusive; x = not tested or not shown. The call rests on the fitted dose curve; in most records, active means well fitted curve in the direction sought with a large enough effect; inconclusive means small, poorly fitted or top-dose-only effect, or another doubt; inactive means no such curve, though single readings can be large; an effect the other way counts as inactive or inconclusive. Potency means the concentration at half of the fitted maximal effect.
SMILES,KB-3-1 tox,MCF10A rereplic,KB-V1 MDR tox,ELG1 DNA repair,SW480 rerep
CCOC(=O)Nc1ccc(S(=O)(=O)N2CCC(C)CC2)cc1,i,u,20.6µM*,u,-4.6%
CN(C)CCn1c(=O)n(C2CCCCC2)c(=O)c2c3c(sc21)CCCCC3,i,-1.7%,i,x,-5.1%
COc1ccc(NC(=O)c2oc3ccccc3c2NC(=O)C23CC4CC(CC(C4)C2)C3)c(OC)c1,23.1µM*,x,i,x,x
Nc1nc(SCc2ccc(Br)cc2)[nH]c(=O)c1-c1ccccc1,i,12.2%,i,-6.0%,16.8%
O=C(Nc1cc(S(=O)(=O)N2CCCC2)ccc1Cl)c1ccncc1,i,-1.3%,i,6.4%,-2.1%
CCC1CCCCN1C(=O)c1ccc([N+](=O)[O-])o1 (centres undefined),i,18.4µM*,i,4.9%,92.6%
COc1cc2nn(-c3ccccc3N)nc2cc1OC,i,x,i,x,x
Cc1ccc([C@@H]2CC(=O)[C@@H]3CN(S(=O)(=O)c4ccccc4C)[C@H](c4ccc(Cl)cc4)C[C@@H]3N2S(=O)(=O)c2ccc(C)cc2)cc1,3.66µM*,x,u,x,x
Cc1ccc(Cl)cc1NC(=O)NCc1cccnc1,i,0.2%,i,-4.9%,18.4µM*
CCC(C(=O)N1CCCC1)n1nc(C)c2c(C)n(-c3ccccc3)nc2c1=O (centres undefined),i,-0.4%,i,15.4%,20.6µM*
O=C(c1ccc2ncsc2c1)N1CCN(c2ccccc2Cl)CC1,i,28.1%,u,u,27.7%
O=C(NCc1cccnc1)C1CCC(c2ccc(Cl)cc2)CC1 (centres undefined),i,15.3%,u,9.2µM*,-17.0%
CCN1CCN(S(=O)(=O)c2ccc(Cl)c(C(=O)N(C)Cc3cccs3)c2)CC1,i,16.1%,u,-0.7%,2.8%
COc1cc2ccc(=O)oc2cc1O,i,u,i,6.8%,14.6µM*
Cc1ccc(C)c(S(=O)(=O)N2CCCOC2CNC(=O)C(=O)NCCC2=CCCCC2)c1 (centres undefined),i,1.9%,5.17µM*,u,4.1%
Cc1cccc(C)c1NC(=O)CSc1cc(C(=O)c2nccn2C)c2ccccc2n1,i,11.0%,u,14.6µM*,3.9%
Nc1nc(CCl)nc(N(c2ccccc2)c2ccccc2)n1,u,u,16.4µM*,u,1.16µM*
Cc1cc(NC(=O)c2cc(-c3ccccn3)nc3c(Cl)cccc23)no1,x,u,x,8.8%,0.4%
C=CCOc1ccc(CN(C)C(=O)CNC(=O)c2ccc(-c3ccccc3)cc2)cc1,4.61µM*,-0.6%,2.31µM*,23.1µM*,u
COc1ccccc1NC(=O)c1oc2ccccc2c1NC(=O)c1cccc(OC)c1OC,11.6µM*,x,u,x,x
O=c1c2ccccc2nc(/C=C/c2cc(Br)ccc2O)n1CCO,u,14.6µM*,u,x,u
COc1cccc(C(C(=O)Nc2ccc(F)cc2)N(C(=O)Cn2nnc3ccccc32)C2CC2)c1 (centres undefined),i,-5.9%,u,u,u
O=C1NCCN(Cc2ccc(-c3ccccc3)cc2)C1CC(=O)N1CCN(CCO)CC1 (centres undefined),i,7.2%,i,-14.1%,-2.3%
Cc1ccc2ccccc2[n+]1CCCS(=O)(=O)[O-],i,5.7%,i,0.4%,-0.7%
CN1C(=O)NC(c2ccc(Cl)cc2)C2=C1CC(C)(C)CC2=O (centres undefined),i,3.3%,i,0.0%,-8.1%
SMILES,KB-3-1 tox,MCF10A rereplic,KB-V1 MDR tox,ELG1 DNA repair,SW480 rerep
COc1ccc2c(C)cc(SCC(=O)Nc3ncc(Cl)cc3Cl)nc2c1,i,22.2%,18.4µM*,u,-1.2%
CCSc1nc(-c2ccccc2)c2cc(Cl)ccc2n1,i,4.2%,i,0.8%,-0.6%
COc1ccc2c(-c3ccccc3)cc(SCC(=O)NC(N)=O)nc2c1,i,5.8µM*,i,5.8%,-38.1%
CCCC(CCC)C(=O)O,i,-5.3%,i,13.6%,-0.2%
CCNC(=O)COc1ccc(/C=C2\COc3ccccc3C2=O)cc1OC,i,u,i,u,u
CCCCC(C(=O)NCCC(C)C)N(CCCN1CCOCC1)C(=O)c1snc(C(N)=O)c1N (centres undefined),i,18.0%,9.2µM*,5.1%,-3.3%
COc1cc2nc(CSc3nc(-c4ccc(F)cc4)cs3)[nH]c(=O)c2cc1OC,u,-0.7%,u,23.1µM*,-1.1%
COC(=O)c1c(NC(=O)/C=C/C(=O)O)sc(Cc2ccccc2)c1C,u,14.6µM*,u,-8.9%,u
CC(NCc1cc(Br)ccc1OCC(N)=O)C12CC3CC(CC(C3)C1)C2 (centres undefined),i,u,i,u,26.9%
CC(C)(C)c1nc(C(C)(C)C)c(Br)c(=O)[nH]1,i,0.8%,u,-2.2%,-4.4%
Cc1ccc(C)c(N2CCN(C(=O)CCNC(=O)Cn3ccc4ccccc4c3=O)CC2)c1,i,-1.0%,6.51µM*,2.2%,-5.2%
COc1cccc(CN(C)Cc2cc(=O)oc3cc(O)c(Cl)cc23)c1,u,20.6µM*,i,-20.4%,u
CCn1c(C(=O)NC(C)c2ccc3c(c2)OCCO3)cc2sccc21 (centres undefined),i,17.8%,i,-3.8%,4.6%
COc1ccc(C=O)cc1COc1ccccc1F,i,13.6%,u,-2.2%,u
COc1ccc(N[C@@H]2CCN3C(=O)c4ccccc4[C@@H]3C[C@H]2O)cc1,i,-2.7%,i,2.4%,-3.9%
Cc1ccc(-c2cc3c(n2-c2ccc(C(=O)O)cc2)CCCC3=O)cc1,i,5.0%,i,u,x
C=CCN1C(=O)N/C(=C/c2ccc(N3CCOCC3)o2)C1=O,x,5.8µM*,x,u,5.8µM*
CCCCC(=O)NC(c1ccccc1Cl)c1c(O)ccc2ccccc12 (centres undefined),i,11.3%,i,-29.9%,5.9%
CCOCCSc1n[nH]c(=O)n1CCc1ccccc1,i,-7.2%,i,4.1%,-9.6%
CN(C)c1cccc(C(=O)OCCNC(=O)c2cccc(S(=O)(=O)N3CCOCC3)c2)c1,i,1.7%,i,7.3µM*,9.8%
N#CCC(=O)c1ccccc1Oc1ccc(Cl)cc1,i,u,i,0.6%,-6.2%
CCn1nc(C(=O)NNC(=O)c2cc(Cl)ccc2OC)c2ccccc2c1=O,u,25.7%,i,7.0%,5.1%
